Measured values as given in publication PMC11006913.

How the values were obtained:
Assay in all cases: PBM; 200 nM protein, PBS
Details in all cases: dsDNA, one strand shown
HOXB9 [1] = target: HOXB9 (Homo sapiens, UniProt P17482 171-250, T197M)
HOXC9 [2] = target: HOXC9 (Homo sapiens, UniProt P31274 178-260, K195R)
HOXC10 [3] = target: HOXC10 (Homo sapiens, UniProt Q9NYD6 254-340)
HOXB9 [4] = target: HOXB9 (Homo sapiens, UniProt P17482 171-250)
HOXC9 [5] = target: HOXC9 (Homo sapiens, UniProt P31274 178-260)
HOXD13 [6] = target: HOXD13 (Homo sapiens, UniProt P35453 263-343, T313R)
HOXC9 [7] = target: HOXC9 (Homo sapiens, UniProt P31274 178-260, R193K)
HOXD13 [8] = target: HOXD13 (Homo sapiens, UniProt P35453 263-343)
HOXC10 [9] = target: HOXC10 (Homo sapiens, UniProt Q9NYD6 254-340, K271E)
HOXD13 [10] = target: HOXD13 (Homo sapiens, UniProt P35453 263-343, T313A)
HOXB9 [11] = target: HOXB9 (Homo sapiens, UniProt P17482 171-250, R186Q)
HOXC9 [12] = target: HOXC9 (Homo sapiens, UniProt P31274 178-260, R222W)
HOXA2 = HOXA2 (Homo sapiens, UniProt O43364 129-215, R185K)
ALX4 = ALX4 (Homo sapiens, UniProt Q9H161 200-286, Q225E)
MSX2 [13] = target: MSX2 (Homo sapiens, UniProt P35548 130-214)
MSX2 [14] = target: MSX2 (Homo sapiens, UniProt P35548 130-214, F161Y)
Chain of MSX2 (Homo sapiens, UniProt P35548 130-214, F161Y) (P35548 130-214 F161Y): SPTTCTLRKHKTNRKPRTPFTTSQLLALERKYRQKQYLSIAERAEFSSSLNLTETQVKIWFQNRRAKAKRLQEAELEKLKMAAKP

Chain of HOXC9 (Homo sapiens, UniProt P31274 178-260, K195R) (P31274 178-260 K195R): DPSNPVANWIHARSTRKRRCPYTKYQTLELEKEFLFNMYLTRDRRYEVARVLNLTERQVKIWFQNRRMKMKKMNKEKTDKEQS
Chain of HOXC10 (Homo sapiens, UniProt Q9NYD6 254-340) (Q9NYD6 254-340): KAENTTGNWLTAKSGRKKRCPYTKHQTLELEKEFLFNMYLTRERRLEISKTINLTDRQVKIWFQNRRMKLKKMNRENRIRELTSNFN
Chain of HOXC9 (Homo sapiens, UniProt P31274 178-260, R222W) (P31274 178-260 R222W): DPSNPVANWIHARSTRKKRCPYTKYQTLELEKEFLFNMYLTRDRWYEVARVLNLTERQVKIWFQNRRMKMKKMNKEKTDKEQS
Chain of HOXB9 (Homo sapiens, UniProt P17482 171-250, R186Q) (P17482 171-250 R186Q): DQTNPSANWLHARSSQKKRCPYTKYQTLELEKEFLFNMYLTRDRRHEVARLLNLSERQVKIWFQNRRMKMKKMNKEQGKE
Chain of HOXC10 (Homo sapiens, UniProt Q9NYD6 254-340, K271E) (Q9NYD6 254-340 K271E): as the sequence (Q9NYD6 254-340) above, with K18E counted along it
Chain of HOXD13 (Homo sapiens, UniProt P35453 263-343, T313R) (P35453 263-343 T313R): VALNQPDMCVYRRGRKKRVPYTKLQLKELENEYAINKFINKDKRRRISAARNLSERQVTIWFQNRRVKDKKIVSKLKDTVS
Chain of HOXB9 (Homo sapiens, UniProt P17482 171-250, T197M) (P17482 171-250 T197M): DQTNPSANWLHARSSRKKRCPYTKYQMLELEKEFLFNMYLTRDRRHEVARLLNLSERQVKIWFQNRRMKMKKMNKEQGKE
Chain of HOXD13 (Homo sapiens, UniProt P35453 263-343, T313A) (P35453 263-343 T313A): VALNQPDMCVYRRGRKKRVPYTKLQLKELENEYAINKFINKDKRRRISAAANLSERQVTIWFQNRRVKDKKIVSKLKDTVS
Chain of HOXB9 (Homo sapiens, UniProt P17482 171-250) (P17482 171-250): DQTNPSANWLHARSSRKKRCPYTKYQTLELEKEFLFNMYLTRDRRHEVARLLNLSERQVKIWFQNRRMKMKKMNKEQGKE
Chain of HOXD13 (Homo sapiens, UniProt P35453 263-343) (P35453 263-343): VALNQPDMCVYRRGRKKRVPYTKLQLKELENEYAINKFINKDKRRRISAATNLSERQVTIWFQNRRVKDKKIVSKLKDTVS
Chain of HOXC9 (Homo sapiens, UniProt P31274 178-260, R193K) (P31274 178-260 R193K): as the sequence (P31274 178-260 R222W) above, with R16K, W45R counted along it
Chain of HOXC9 (Homo sapiens, UniProt P31274 178-260) (P31274 178-260): as the sequence (P31274 178-260 R222W) above, with W45R counted along it
Chain of ALX4 (Q9H161 200-286 Q225E): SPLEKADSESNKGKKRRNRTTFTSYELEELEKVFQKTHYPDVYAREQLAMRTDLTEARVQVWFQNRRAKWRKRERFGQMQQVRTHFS
Chain of HOXA2 (O43364 129-215 R185K): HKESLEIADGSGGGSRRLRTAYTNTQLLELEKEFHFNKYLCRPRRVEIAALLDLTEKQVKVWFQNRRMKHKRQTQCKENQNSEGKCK
Chain of MSX2 (Homo sapiens, UniProt P35548 130-214) (P35548 130-214): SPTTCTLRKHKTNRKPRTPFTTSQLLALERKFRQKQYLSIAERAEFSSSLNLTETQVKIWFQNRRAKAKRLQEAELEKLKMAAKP

Row | Sequence | binding signal (HOXB9 [1]) | binding signal (HOXC9 [2]) | binding signal (HOXC10 [3]) | binding signal (HOXB9 [4]) | binding signal (HOXC9 [5]) | binding signal (HOXD13 [6]) | binding signal (HOXC9 [7]) | binding signal (HOXD13 [8]) | binding signal (HOXC10 [9]) | binding signal (HOXD13 [10]) | binding signal (HOXB9 [11]) | binding signal (HOXC9 [12]) | binding signal (HOXA2) | binding signal (ALX4) | binding signal (MSX2 [13]) | binding signal (MSX2 [14])
1 | ATCGTAAA | 9.78 upbm affinity estimate (log intensity, higher = more binding, comparable within an allelic series) | 12.6 upbm affinity estimate (log intensity, higher = more binding, comparable within an allelic series) | 12.7 upbm affinity estimate (log intensity, higher = more binding, comparable within an allelic series) | 11.9 upbm affinity estimate (log intensity, higher = more binding, comparable within an allelic series) | 12.9 upbm affinity estimate (log intensity, higher = more binding, comparable within an allelic series) | 10.9 upbm affinity estimate (log intensity, higher = more binding, comparable within an allelic series) | 12.6 upbm affinity estimate (log intensity, higher = more binding, comparable within an allelic series) | 12.1 upbm affinity estimate (log intensity, higher = more binding, comparable within an allelic series) | 12.1 upbm affinity estimate (log intensity, higher = more binding, comparable within an allelic series) | 11.8 upbm affinity estimate (log intensity, higher = more binding, comparable within an allelic series) | 11.4 upbm affinity estimate (log intensity, higher = more binding, comparable within an allelic series) | 10.8 upbm affinity estimate (log intensity, higher = more binding, comparable within an allelic series) | – | – | – | –
2 | CATAAAAA | 9.93 upbm affinity estimate (log intensity, higher = more binding, comparable within an allelic series) | 12.8 upbm affinity estimate (log intensity, higher = more binding, comparable within an allelic series) | 12.6 upbm affinity estimate (log intensity, higher = more binding, comparable within an allelic series) | 12.4 upbm affinity estimate (log intensity, higher = more binding, comparable within an allelic series) | 13 upbm affinity estimate (log intensity, higher = more binding, comparable within an allelic series) | 10.7 upbm affinity estimate (log intensity, higher = more binding, comparable within an allelic series) | 13 upbm affinity estimate (log intensity, higher = more binding, comparable within an allelic series) | 11.8 upbm affinity estimate (log intensity, higher = more binding, comparable within an allelic series) | 12 upbm affinity estimate (log intensity, higher = more binding, comparable within an allelic series) | 11.6 upbm affinity estimate (log intensity, higher = more binding, comparable within an allelic series) | 12 upbm affinity estimate (log intensity, higher = more binding, comparable within an allelic series) | 11.4 upbm affinity estimate (log intensity, higher = more binding, comparable within an allelic series) | – | – | – | –
3 | ATCGTTAA | 9.99 upbm affinity estimate (log intensity, higher = more binding, comparable within an allelic series) | 12.5 upbm affinity estimate (log intensity, higher = more binding, comparable within an allelic series) | 12.4 upbm affinity estimate (log intensity, higher = more binding, comparable within an allelic series) | – | 12.6 upbm affinity estimate (log intensity, higher = more binding, comparable within an allelic series) | – | 12.5 upbm affinity estimate (log intensity, higher = more binding, comparable within an allelic series) | – | 12.1 upbm affinity estimate (log intensity, higher = more binding, comparable within an allelic series) | – | – | 10.7 upbm affinity estimate (log intensity, higher = more binding, comparable within an allelic series) | 13.1 upbm affinity estimate (log intensity, higher = more binding, comparable within an allelic series) | – | – | –
4 | AATAAAAA | 9.88 upbm affinity estimate (log intensity, higher = more binding, comparable within an allelic series) | 12.5 upbm affinity estimate (log intensity, higher = more binding, comparable within an allelic series) | 12.4 upbm affinity estimate (log intensity, higher = more binding, comparable within an allelic series) | 11.9 upbm affinity estimate (log intensity, higher = more binding, comparable within an allelic series) | 12.6 upbm affinity estimate (log intensity, higher = more binding, comparable within an allelic series) | – | 12.5 upbm affinity estimate (log intensity, higher = more binding, comparable within an allelic series) | – | 11.9 upbm affinity estimate (log intensity, higher = more binding, comparable within an allelic series) | – | 11.6 upbm affinity estimate (log intensity, higher = more binding, comparable within an allelic series) | 11.2 upbm affinity estimate (log intensity, higher = more binding, comparable within an allelic series) | – | 10.9 upbm affinity estimate (log intensity, higher = more binding, comparable within an allelic series) | – | –
5 | ACATAAAA | 9.85 upbm affinity estimate (log intensity, higher = more binding, comparable within an allelic series) | 12.8 upbm affinity estimate (log intensity, higher = more binding, comparable within an allelic series) | 12.5 upbm affinity estimate (log intensity, higher = more binding, comparable within an allelic series) | 12.3 upbm affinity estimate (log intensity, higher = more binding, comparable within an allelic series) | 13 upbm affinity estimate (log intensity, higher = more binding, comparable within an allelic series) | – | 12.9 upbm affinity estimate (log intensity, higher = more binding, comparable within an allelic series) | – | 12 upbm affinity estimate (log intensity, higher = more binding, comparable within an allelic series) | – | 12 upbm affinity estimate (log intensity, higher = more binding, comparable within an allelic series) | 11.3 upbm affinity estimate (log intensity, higher = more binding, comparable within an allelic series) | – | – | 11.3 upbm affinity estimate (log intensity, higher = more binding, comparable within an allelic series) | 11.1 upbm affinity estimate (log intensity, higher = more binding, comparable within an allelic series)
6 | TCATAAAA | 9.93 upbm affinity estimate (log intensity, higher = more binding, comparable within an allelic series) | 13 upbm affinity estimate (log intensity, higher = more binding, comparable within an allelic series) | 12.8 upbm affinity estimate (log intensity, higher = more binding, comparable within an allelic series) | 12.4 upbm affinity estimate (log intensity, higher = more binding, comparable within an allelic series) | 13.1 upbm affinity estimate (log intensity, higher = more binding, comparable within an allelic series) | 11 upbm affinity estimate (log intensity, higher = more binding, comparable within an allelic series) | 12.9 upbm affinity estimate (log intensity, higher = more binding, comparable within an allelic series) | 12.2 upbm affinity estimate (log intensity, higher = more binding, comparable within an allelic series) | 12.3 upbm affinity estimate (log intensity, higher = more binding, comparable within an allelic series) | 11.9 upbm affinity estimate (log intensity, higher = more binding, comparable within an allelic series) | 12.1 upbm affinity estimate (log intensity, higher = more binding, comparable within an allelic series) | 11.3 upbm affinity estimate (log intensity, higher = more binding, comparable within an allelic series) | – | – | – | –
7 | AATAAAAT | 10 upbm affinity estimate (log intensity, higher = more binding, comparable within an allelic series) | 12.7 upbm affinity estimate (log intensity, higher = more binding, comparable within an allelic series) | 12.5 upbm affinity estimate (log intensity, higher = more binding, comparable within an allelic series) | 12.1 upbm affinity estimate (log intensity, higher = more binding, comparable within an allelic series) | 12.7 upbm affinity estimate (log intensity, higher = more binding, comparable within an allelic series) | 10.8 upbm affinity estimate (log intensity, higher = more binding, comparable within an allelic series) | 12.7 upbm affinity estimate (log intensity, higher = more binding, comparable within an allelic series) | 11.8 upbm affinity estimate (log intensity, higher = more binding, comparable within an allelic series) | 12 upbm affinity estimate (log intensity, higher = more binding, comparable within an allelic series) | 11.8 upbm affinity estimate (log intensity, higher = more binding, comparable within an allelic series) | 11.7 upbm affinity estimate (log intensity, higher = more binding, comparable within an allelic series) | 11.5 upbm affinity estimate (log intensity, higher = more binding, comparable within an allelic series) | – | 11.1 upbm affinity estimate (log intensity, higher = more binding, comparable within an allelic series) | – | –
